# Assay results as given in PMC7862700, “An all-to-all approach to the identification of sequence-specific readers for epigenetic DNA modifications on cytosine”.
# Columns and labels:
# Experiment in all cases: DAPPL (digital affinity profiling via proximity ligation, sequencing); 10 mM Tris-HCl pH 7.5, 50 mM NaCl, 1 mM DTT, 4% glycerol, room temperature, 30 min; GST-TFs on glutathione beads, 16-mer random dsDNA library, 0.1% formaldehyde crosslink after washing; high values mean tight binding
# FEV = molecular target: T1, FEV (Homo sapiens, UniProt Q99581 1-238); details: protein: recombinant; tags: N-terminal GST; dsDNA, one strand shown
# T1 sequence: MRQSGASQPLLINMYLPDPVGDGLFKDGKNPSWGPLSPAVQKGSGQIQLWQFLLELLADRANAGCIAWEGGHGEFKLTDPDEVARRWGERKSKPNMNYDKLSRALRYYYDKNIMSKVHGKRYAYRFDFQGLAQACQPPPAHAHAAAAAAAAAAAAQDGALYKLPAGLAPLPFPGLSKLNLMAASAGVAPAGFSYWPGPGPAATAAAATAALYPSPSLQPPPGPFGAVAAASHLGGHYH
# How it was run: (§1)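 In yeast, human transcription factors were expressed with a GST fusion, then pulled down on glutathione beads and given DNA barcodes. Pooled with a tag-only sample, they were exposed to 200 nmole of a 16-mer random double-stranded DNA library (Tris/NaCl/DTT/glycerol buffer, room temperature, 30 min), washed, crosslinked with 0.1% formaldehyde, proximity-ligated using BsaI/T4 ligase for 1 h at 37 °C, PCR-amplified and read on an Illumina NextSeq500. Each hexamer's frequency of reads for a factor, divided by the matching frequency for the tag-only sample, gives the binding signal.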
# ETV5 = ETV5 (Homo sapiens, UniProt P41161 1-510); details: protein: recombinant; tags: N-terminal GST; dsDNA, one strand shown
# How it was run: as §1
# HSF1 = HSF1 (Homo sapiens, UniProt Q00613 1-529); details: protein: recombinant; tags: N-terminal GST; chain copies: 3; dsDNA, one strand shown
# How it was run: as §1
# SPIC = molecular target: T2, SPIC (Homo sapiens, UniProt Q8N5J4 1-248); details: protein: recombinant; tags: N-terminal GST; dsDNA, one strand shown
# T2 sequence: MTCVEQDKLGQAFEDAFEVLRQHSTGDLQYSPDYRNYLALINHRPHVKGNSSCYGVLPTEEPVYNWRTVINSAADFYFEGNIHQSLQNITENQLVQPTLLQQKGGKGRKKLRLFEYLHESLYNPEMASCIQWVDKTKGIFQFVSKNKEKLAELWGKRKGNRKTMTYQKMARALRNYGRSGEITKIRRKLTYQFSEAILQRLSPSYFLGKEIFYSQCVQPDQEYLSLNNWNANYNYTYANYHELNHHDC
# How it was run: as §1
# ELF4 = ELF4 (Homo sapiens, UniProt Q99607 1-663); details: protein: recombinant; tags: N-terminal GST; dsDNA, one strand shown
# How it was run: as §1
# ELK4 = molecular target: T3, ELK4 (Homo sapiens, UniProt P28324-2 1-405); details: protein: recombinant; tags: N-terminal GST; dsDNA, one strand shown
# T3 sequence: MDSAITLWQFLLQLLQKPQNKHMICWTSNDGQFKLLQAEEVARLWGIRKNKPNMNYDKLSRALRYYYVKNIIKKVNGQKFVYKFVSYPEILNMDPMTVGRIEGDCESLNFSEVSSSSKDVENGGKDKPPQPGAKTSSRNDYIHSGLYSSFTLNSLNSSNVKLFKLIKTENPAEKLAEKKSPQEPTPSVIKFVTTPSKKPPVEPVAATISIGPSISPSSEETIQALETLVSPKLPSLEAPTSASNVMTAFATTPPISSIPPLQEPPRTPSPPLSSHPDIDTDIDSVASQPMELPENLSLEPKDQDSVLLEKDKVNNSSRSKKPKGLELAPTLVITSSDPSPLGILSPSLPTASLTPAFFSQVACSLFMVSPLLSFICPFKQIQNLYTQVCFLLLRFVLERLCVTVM
# How it was run: as §1
# ETV2 = molecular target: T4, ETV2 (Homo sapiens, UniProt O00321 1-342); details: protein: recombinant; tags: N-terminal GST; dsDNA, one strand shown
# T4 sequence: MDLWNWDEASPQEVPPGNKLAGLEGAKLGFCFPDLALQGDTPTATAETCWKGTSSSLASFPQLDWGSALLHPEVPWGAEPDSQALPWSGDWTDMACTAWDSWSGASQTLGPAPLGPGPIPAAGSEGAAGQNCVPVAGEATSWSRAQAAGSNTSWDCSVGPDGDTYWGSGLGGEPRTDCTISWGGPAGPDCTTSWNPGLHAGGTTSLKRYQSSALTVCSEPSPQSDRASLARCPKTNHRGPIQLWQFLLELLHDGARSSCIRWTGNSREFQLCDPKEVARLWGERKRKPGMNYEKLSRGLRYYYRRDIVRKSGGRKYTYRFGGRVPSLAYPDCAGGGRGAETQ
# How it was run: as §1
# ELF3 = molecular target: T5, ELF3 (Homo sapiens, UniProt P78545 1-371); details: protein: recombinant; tags: N-terminal GST; dsDNA, one strand shown
# T5 sequence: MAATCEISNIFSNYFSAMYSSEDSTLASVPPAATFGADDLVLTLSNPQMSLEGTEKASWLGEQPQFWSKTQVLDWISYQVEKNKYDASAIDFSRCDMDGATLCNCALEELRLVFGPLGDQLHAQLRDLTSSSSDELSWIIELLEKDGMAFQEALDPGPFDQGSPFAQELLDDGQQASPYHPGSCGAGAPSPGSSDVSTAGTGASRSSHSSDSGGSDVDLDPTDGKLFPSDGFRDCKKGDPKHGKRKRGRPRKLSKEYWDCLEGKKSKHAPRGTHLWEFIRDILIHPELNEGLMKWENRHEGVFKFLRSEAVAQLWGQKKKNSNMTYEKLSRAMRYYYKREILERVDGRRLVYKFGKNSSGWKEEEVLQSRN
# How it was run: as §1
# CRX = CRX (Homo sapiens, UniProt O43186 1-299); details: protein: recombinant; tags: N-terminal GST; dsDNA, one strand shown
# How it was run: as §1
# ETV1 = ETV1 (Homo sapiens, UniProt P50549 1-477); details: protein: recombinant; tags: N-terminal GST; dsDNA, one strand shown
# How it was run: as §1
# ERF = molecular target: T6, ERF (Homo sapiens, UniProt P50548 1-548); details: protein: recombinant; tags: N-terminal GST; dsDNA, one strand shown
# T6 sequence: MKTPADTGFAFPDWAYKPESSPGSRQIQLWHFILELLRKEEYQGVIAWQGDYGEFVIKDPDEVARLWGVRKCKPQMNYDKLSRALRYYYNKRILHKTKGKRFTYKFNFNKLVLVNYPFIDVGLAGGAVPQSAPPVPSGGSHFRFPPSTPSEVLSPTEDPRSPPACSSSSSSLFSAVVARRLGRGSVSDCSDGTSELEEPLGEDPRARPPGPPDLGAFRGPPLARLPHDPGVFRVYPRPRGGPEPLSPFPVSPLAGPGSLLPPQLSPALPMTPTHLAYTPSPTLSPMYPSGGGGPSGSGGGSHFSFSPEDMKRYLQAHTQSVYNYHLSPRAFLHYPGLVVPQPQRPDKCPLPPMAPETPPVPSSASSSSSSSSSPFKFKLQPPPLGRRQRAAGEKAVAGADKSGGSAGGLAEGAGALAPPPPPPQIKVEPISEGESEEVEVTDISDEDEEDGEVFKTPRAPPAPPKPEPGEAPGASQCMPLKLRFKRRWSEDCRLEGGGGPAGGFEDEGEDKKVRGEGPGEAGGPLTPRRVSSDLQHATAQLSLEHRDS
# How it was run: as §1
# ETV3L = molecular target: T7, ETV3L (Homo sapiens, UniProt Q6ZN32 1-361); details: protein: recombinant; tags: N-terminal GST; dsDNA, one strand shown
# T7 sequence: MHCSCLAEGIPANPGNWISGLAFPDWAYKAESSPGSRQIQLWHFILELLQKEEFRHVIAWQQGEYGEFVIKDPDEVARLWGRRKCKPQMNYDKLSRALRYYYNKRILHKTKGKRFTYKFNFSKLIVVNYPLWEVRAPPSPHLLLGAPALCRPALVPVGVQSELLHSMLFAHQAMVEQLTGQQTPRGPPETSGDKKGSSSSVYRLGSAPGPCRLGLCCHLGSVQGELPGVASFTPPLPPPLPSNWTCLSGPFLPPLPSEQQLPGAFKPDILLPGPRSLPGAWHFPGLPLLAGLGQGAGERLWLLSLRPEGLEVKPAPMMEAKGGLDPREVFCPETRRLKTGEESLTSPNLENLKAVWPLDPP
# How it was run: as §1
# ETS2 = molecular target: T8, ETS2 (Homo sapiens, UniProt P15036 1-469); details: protein: recombinant; tags: N-terminal GST; dsDNA, one strand shown
# T8 sequence: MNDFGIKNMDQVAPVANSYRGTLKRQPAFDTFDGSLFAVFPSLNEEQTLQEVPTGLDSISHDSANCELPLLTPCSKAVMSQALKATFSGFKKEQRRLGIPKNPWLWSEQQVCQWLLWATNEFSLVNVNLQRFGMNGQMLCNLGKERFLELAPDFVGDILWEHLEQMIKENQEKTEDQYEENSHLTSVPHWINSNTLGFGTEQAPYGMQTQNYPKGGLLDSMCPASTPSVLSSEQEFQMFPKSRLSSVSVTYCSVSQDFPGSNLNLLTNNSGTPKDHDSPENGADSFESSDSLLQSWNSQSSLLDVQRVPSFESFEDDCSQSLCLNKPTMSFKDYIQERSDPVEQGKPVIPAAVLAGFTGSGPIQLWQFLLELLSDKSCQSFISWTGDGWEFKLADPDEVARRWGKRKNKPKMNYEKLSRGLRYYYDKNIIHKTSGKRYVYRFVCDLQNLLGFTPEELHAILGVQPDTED
# How it was run: as §1
# SPDEF = molecular target: T9, SPDEF (Homo sapiens, UniProt O95238 1-335); details: protein: recombinant; tags: N-terminal GST; dsDNA, one strand shown
# T9 sequence: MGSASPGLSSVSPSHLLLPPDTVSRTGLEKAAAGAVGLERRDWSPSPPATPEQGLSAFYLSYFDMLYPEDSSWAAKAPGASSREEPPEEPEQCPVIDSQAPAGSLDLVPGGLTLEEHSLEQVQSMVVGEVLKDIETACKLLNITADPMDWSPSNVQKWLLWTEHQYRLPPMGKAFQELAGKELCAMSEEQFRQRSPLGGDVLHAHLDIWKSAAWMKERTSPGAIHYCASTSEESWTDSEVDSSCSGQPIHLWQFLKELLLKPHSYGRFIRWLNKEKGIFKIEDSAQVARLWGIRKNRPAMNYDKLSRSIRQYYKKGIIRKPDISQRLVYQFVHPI
# How it was run: as §1
# ETV7 = molecular target: T10, ETV7 (Homo sapiens, UniProt Q9Y603 1-341); details: protein: recombinant; tags: N-terminal GST; dsDNA, one strand shown
# T10 sequence: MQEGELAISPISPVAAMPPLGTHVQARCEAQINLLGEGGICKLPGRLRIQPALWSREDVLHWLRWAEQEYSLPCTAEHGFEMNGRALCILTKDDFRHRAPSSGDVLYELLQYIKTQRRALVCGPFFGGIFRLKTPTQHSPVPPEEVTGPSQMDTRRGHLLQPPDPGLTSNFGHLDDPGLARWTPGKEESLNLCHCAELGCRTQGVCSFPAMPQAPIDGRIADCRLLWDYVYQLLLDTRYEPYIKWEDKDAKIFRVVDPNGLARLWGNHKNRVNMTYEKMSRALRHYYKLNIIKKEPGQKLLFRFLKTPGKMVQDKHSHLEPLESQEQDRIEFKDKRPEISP
# How it was run: as §1
# ELF5 = molecular target: T11, ELF5 (Homo sapiens, UniProt Q9UKW6-2 1-255); details: protein: recombinant; tags: N-terminal GST; dsDNA, one strand shown
# T11 sequence: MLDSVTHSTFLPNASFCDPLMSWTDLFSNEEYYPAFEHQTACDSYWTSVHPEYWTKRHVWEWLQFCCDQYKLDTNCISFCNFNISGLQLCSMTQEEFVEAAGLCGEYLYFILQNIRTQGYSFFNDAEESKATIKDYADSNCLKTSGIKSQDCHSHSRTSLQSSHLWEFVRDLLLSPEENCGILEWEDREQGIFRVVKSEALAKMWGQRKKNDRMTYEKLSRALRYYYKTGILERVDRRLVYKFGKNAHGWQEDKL
# How it was run: as §1
# ETV3 = molecular target: T12, ETV3 (Homo sapiens, UniProt P41162-2 1-143); details: protein: recombinant; tags: N-terminal GST; dsDNA, one strand shown
# T12 sequence: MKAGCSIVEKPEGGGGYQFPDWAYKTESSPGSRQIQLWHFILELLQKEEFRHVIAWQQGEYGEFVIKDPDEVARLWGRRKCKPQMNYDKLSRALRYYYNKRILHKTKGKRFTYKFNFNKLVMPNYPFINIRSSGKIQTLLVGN
# How it was run: as §1
# ETV6 = ETV6 (Homo sapiens, UniProt P41212 1-452); details: protein: recombinant; tags: N-terminal GST; dsDNA, one strand shown
# How it was run: as §1
# CRX, sequence (O43186 whole entry): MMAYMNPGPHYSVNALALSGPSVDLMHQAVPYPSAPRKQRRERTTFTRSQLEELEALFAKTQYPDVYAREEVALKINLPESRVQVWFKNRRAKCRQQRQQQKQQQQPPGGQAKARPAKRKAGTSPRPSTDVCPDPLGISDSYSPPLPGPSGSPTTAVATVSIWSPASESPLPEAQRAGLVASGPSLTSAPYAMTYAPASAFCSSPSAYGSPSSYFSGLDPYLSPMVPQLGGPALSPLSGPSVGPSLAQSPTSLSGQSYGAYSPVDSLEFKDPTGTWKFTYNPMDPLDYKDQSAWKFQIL
# ETV1, sequence (P50549 whole entry): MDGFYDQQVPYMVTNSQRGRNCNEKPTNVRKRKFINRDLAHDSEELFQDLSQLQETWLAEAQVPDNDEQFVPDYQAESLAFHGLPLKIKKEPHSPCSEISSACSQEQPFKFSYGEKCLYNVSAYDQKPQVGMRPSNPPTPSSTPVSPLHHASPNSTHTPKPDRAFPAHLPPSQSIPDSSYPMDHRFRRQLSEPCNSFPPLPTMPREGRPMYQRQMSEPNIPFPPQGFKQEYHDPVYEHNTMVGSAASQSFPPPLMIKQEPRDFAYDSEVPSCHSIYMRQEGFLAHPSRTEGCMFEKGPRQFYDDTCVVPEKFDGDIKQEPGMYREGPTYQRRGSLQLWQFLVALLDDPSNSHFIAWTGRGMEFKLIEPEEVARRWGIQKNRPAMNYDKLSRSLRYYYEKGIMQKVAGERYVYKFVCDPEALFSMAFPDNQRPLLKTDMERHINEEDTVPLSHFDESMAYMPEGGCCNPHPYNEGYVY
# ETV6, sequence (P41212 whole entry): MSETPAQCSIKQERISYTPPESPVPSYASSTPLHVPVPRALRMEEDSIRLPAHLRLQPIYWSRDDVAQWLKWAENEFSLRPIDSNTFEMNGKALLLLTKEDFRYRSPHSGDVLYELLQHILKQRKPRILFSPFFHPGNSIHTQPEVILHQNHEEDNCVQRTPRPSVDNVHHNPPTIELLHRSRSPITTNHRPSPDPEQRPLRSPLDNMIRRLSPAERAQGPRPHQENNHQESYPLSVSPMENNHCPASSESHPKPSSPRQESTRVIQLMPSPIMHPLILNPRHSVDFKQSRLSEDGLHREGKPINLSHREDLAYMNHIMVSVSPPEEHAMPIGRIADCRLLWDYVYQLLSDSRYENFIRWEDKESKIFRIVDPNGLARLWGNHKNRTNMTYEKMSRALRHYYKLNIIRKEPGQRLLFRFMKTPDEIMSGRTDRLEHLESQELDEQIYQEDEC
# ELF4, sequence (Q99607 whole entry): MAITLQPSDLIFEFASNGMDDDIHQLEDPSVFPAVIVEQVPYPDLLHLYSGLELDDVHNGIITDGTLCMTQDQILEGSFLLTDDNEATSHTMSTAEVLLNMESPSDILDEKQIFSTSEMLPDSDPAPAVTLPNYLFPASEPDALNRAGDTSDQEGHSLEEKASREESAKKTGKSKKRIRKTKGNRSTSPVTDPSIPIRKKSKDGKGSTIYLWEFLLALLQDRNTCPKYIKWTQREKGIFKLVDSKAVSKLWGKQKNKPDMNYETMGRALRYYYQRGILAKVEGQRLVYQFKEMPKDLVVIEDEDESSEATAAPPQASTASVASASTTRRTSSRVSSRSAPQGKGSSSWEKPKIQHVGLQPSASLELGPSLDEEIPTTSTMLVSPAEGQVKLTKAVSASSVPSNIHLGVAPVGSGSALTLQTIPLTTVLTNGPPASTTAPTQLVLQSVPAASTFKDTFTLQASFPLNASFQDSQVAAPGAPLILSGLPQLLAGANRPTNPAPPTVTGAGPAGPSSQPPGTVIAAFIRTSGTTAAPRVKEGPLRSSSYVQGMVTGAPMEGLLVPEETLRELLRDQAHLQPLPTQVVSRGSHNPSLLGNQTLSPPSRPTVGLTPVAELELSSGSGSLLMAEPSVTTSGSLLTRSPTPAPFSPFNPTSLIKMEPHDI
# HSF1, sequence (Q00613 whole entry): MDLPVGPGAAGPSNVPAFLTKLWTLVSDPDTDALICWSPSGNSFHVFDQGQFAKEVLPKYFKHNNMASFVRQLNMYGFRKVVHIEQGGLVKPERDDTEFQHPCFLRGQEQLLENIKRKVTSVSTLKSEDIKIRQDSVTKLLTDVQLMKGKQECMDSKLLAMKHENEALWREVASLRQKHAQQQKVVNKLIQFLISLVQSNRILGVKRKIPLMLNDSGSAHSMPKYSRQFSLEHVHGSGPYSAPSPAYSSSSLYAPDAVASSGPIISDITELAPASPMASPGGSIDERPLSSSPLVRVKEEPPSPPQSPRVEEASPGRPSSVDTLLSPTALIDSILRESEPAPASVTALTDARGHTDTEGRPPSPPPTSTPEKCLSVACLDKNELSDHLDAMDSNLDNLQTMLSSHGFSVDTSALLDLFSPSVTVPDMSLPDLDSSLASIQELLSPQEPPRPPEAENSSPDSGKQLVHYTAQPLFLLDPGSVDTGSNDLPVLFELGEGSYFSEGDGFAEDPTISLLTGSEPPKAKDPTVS
# ETV5, sequence (P41161 whole entry): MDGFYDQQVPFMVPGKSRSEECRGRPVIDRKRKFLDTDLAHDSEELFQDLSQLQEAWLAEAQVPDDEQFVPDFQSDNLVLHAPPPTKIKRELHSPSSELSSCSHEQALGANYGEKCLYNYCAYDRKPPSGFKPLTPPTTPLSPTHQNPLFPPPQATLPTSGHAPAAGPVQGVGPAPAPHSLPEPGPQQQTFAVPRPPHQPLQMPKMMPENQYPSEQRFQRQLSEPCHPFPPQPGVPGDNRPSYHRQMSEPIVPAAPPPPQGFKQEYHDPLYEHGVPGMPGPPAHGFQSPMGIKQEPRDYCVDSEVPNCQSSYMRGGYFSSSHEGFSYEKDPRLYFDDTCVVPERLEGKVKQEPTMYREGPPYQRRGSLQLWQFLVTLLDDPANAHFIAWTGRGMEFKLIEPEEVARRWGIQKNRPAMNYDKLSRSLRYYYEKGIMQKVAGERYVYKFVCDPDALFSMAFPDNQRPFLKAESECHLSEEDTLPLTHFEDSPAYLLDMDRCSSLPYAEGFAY
sequence,measurement,setting,value
ATTACT,binding signal,FEV,"1.27 fold enrichment (6-mer frequency, TF over GST control)"
same,binding signal,ETV5,"1.23 fold enrichment (6-mer frequency, TF over GST control)"
same,binding signal,HSF1,"1.66 fold enrichment (6-mer frequency, TF over GST control)"
same,binding signal,SPIC,"1.38 fold enrichment (6-mer frequency, TF over GST control)"
same,binding signal,ELF4,"1.19 fold enrichment (6-mer frequency, TF over GST control)"
same,binding signal,ELK4,"1.39 fold enrichment (6-mer frequency, TF over GST control)"
same,binding signal,ETV2,"1.48 fold enrichment (6-mer frequency, TF over GST control)"
same,binding signal,ELF3,"1.39 fold enrichment (6-mer frequency, TF over GST control)"
same,binding signal,CRX,"2.22 fold enrichment (6-mer frequency, TF over GST control)"
same,binding signal,ETV1,"1.35 fold enrichment (6-mer frequency, TF over GST control)"
same,binding signal,ERF,"1.37 fold enrichment (6-mer frequency, TF over GST control)"
same,binding signal,ETV3L,"1.23 fold enrichment (6-mer frequency, TF over GST control)"
same,binding signal,ETS2,"1.31 fold enrichment (6-mer frequency, TF over GST control)"
same,binding signal,SPDEF,"1.26 fold enrichment (6-mer frequency, TF over GST control)"
same,binding signal,ETV7,"1.25 fold enrichment (6-mer frequency, TF over GST control)"
same,binding signal,ELF5,"1.25 fold enrichment (6-mer frequency, TF over GST control)"
same,binding signal,ETV3,"1.29 fold enrichment (6-mer frequency, TF over GST control)"
same,binding signal,ETV6,"1.37 fold enrichment (6-mer frequency, TF over GST control)"
